From PubChem BioAssay (NCI)
About 83,000 compounds went through this panel and 20% of them were active in at least one assay; those are over-represented in the sample as a whole.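 Negative percent growth values reflect cell death: -40 means 40% of the cells present at the start died, and -100 means all died.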 A number with no mark means an inactive call. Activity calls are given as the source filed them. Rule for the calls: active = growth percent below 10; inactive = the rest.

How the values were obtained:
Test in all cases: NCI-60 one-dose screen, 48 h (100 = growth as untreated, 0 = no growth, -100 = all killed)
Conditions in all cases: 10 µM unless noted
[1] = system: T-47D breast
[2] = system: BT-549 breast
[3] = system: MDA-MB-435 melanoma
[4] = system: SW-620 colon
[5] = system: MCF7 breast
[6] = system: HCT-116 colon
[7] = system: HCC-2998 colon
[8] = system: KM12 colon

Row | Structure (SMILES) | growth [1] | growth [2] | growth [3] | growth [4] | growth [5] | growth [6] | growth [7] | growth [8]
1 | O=S1SC(c2ccccc2)=NN1c1cc(F)cc(F)c1 (centres undefined) | 1.86% (active) | 7.34% (active) | 63.3% | 59.2% | 35.6% | 16.5% | 79.6% | 41.7%
2 | N#C/C(=C\c1cccc2c1OCO2)C(=O)Nc1sc2c(c1C#N)CCCC2 | 93.8% | 107% | 103% | 106% | 97.6% | 98.4% | 120% | 103%
3 | CC(=O)N(O)CCCCCNC(=O)CCC(=O)N(O)CCCCCNC(=O)CCC(=O)N(O)CCCCCN(CCCCCCCCCC[P+](c1ccccc1)(c1ccccc1)c1ccccc1)CCCCCCCCCC[P+](c1ccccc1)(c1ccccc1)c1ccccc1 | -4.99% (active) | -30.7% (active) | 4.44% (active) | 12.2% | 5.05% (active) | 3.76% (active) | 4.2% (active) | 4.3% (active)
4 | C#Cc1nc(/C=C\CCCCCCC(=O)NO)cs1 | 42.3% | 87.5% | 45.9% | 23.9% | 35.2% | 20.5% | 98.8% | 41.2%
5 | CCCCCc1ccc(S(=O)(=O)Nc2cc(-c3csc(N)n3)ccc2OC)cc1 | 83% | 102% | 107% | 110% | 66.1% | 95.1% | 111% | 99.6%
6 | COc1ccc2c(c1)c(-c1nnc(N)nc1-c1c[nH]c3ccc(F)cc13)cn2C | 46.5% | 53.5% | 3.37% (active) | 25.7% | 18.9% | 21.4% | 74.6% | 22.9%
7 | C#CCN(C)CCCOc1ccc(NCc2ccc(/C=C/C(=O)NO)cc2)cc1Cl | 1.04% (active) | 18.8% | -25.3% (active) | 10.1% | 10.4% | 9.47% (active) | -43.2% (active) | 5.72% (active)
8 | O=C(Nc1ccc(Cl)c(C(F)(F)F)c1)Nc1ccc2c(ccn2C(=O)c2cccc(F)c2)c1 | 0.647% (active) | 53.3% | 34.6% | 40.9% | 12.9% | 20% | 44.1% | 11%
9 | CCCc1[nH]c(-c2cc(N)ccc2Cl)c2c1C(=O)CCCC2 | 75.7% | 111% | 99.5% | 105% | 87.1% | 95.2% | 101% | 93.7%
10 | CN1CCN(Cc2ccc(NC(=O)c3cncc(C#Cc4cnc5ccc(OCC(F)F)nn45)c3)cc2C(F)(F)F)CC1 | 8.64% (active) | -16.6% (active) | -92.6% (active) | -49.1% (active) | -66.6% (active) | -84.3% (active) | -67% (active) | -53.9% (active)
11 | CC1=C(C)C(=O)C(Nc2cccc(C)c2)=C(Br)C1=O | 4.47% (active) | 106% | 109% | 107% | 75.7% | 76.9% | 111% | 105%
12 | CC(C)(O)c1cncc(-c2ccc3ncc(C#N)c(N4CCc5cc(F)c(Cl)cc54)c3c2)c1 | 2.88% (active) | 2.34% (active) | 17.9% | 26.6% | 8.93% (active) | 24.8% | 18.7% | 34.3%
13 | C#C[C@]1(O)CC[C@H]2[C@@H]3CC=C4c5sc(Nc6ncccc6C)nc5CC[C@]4(C)[C@H]3CC[C@@]21C | 29.2% | -1.46% (active) | -39.3% (active) | -40.9% (active) | -48.8% (active) | 7.15% (active) | 28.8% | 3.23% (active)
14 | Cc1cccc(N2CCN(C3=C(Cl)C(=O)c4ncccc4C3=O)CC2)c1 | -39.5% (active) | 97.9% | 11.8% | 11% | 5.92% (active) | -16.3% (active) | 107% | 92.2%
15 | CCc1cc(O)ccc1Nc1cc(-c2ccc(-n3cccn3)cc2)[nH]n1 | 35.7% | 85.7% | 33% | 63.1% | 34.3% | 39% | 61.5% | 16.6%
16 | CC(=O)OCCCCN1C=C/C(=C\C(=O)n2ccc3ccccc32)c2ccccc21 | 92.7% | 113% | 106% | 98.4% | 90.4% | 103% | 112% | 97.7%
17 | CCCN1C=C/C(=C\C(=O)n2ccc3ccccc32)c2ccccc21 | 46.6% | 103% | 93% | 86.6% | 64.5% | 69% | 104% | 84.8%
18 | CN1CCN(c2ccc(Nc3nc(NCCNC(=O)c4ccc(F)cc4)c4sccc4n3)cc2)CC1 | 18.2% | 56.1% | 46.9% | 75.2% | 41% | 22% | 70.4% | 65.4%
19 | CCOP(=O)(OCC)OC[C@]12CC[C@@H](C)[C@H](C)C1C1=CC[C@@H]3[C@@]4(C)CCCNC(C)(C)[C@@H]4CC[C@@]3(C)[C@]1(C)CC2 (some centres undefined) | 38.2% | 71.7% | 28.4% | -54.7% (active) | -59.8% (active) | -84.5% (active) | -55.1% (active) | 18.2%
20 | O=C(CCCCCCNC(=O)c1csc(Br)n1)NO | 6.1% (active) | 88.4% | 12% | 7.18% (active) | 26.7% | 3.29% (active) | 63% | 56.8%
21 | CN(C)c1ccc(/C=N/Nc2nc(N/N=C/c3ccc(N(C)C)cc3)nc(N3CCCCC3)n2)cc1 | 46% | 111% | 60.4% | 64.2% | 31.1% | 14.9% | 103% | 93%
22 | COc1ccccc1/C=C/C(=O)c1nnn(-c2ccc(F)cc2)c1C | 54.9% | 62% | 23.4% | 19.9% | 7.51% (active) | 10.7% | 81.3% | 32.6%
23 | COCCOc1ccc2ncc(C#Cc3cncc(C(=O)Nc4ccc(CN5CCN(C)CC5)c(C(F)(F)F)c4)c3)n2n1 | 59.6% | 0.139% (active) | 11.5% | -34% (active) | -59.8% (active) | -86.7% (active) | 33.6% | 0.84% (active)
24 | CCCc1cc2cc(-n3nc(CC)c4c3CC(C)(C)CC4=O)cc(NC3CCC(O)CC3)c2c(=O)[nH]1 (centres undefined) | 29.6% | 38.7% | 0.0389% (active) | 12.3% | 17.7% | 6.5% (active) | 8.95% (active) | 15.4%
25 | CCOC(=O)C1=C(C)NC(C)=C(C(=O)OC(C)C)C1c1cccc(C#N)c1 (centres undefined) | 95.1% | 126% | 104% | 99.2% | 94.5% | 94% | 104% | 98%
26 | FC(F)(F)c1cc(Br)cc(-c2cc(-c3ccc4c(c3)OCCO4)[nH]n2)c1 | 66.4% | -3.55% (active) | -12.3% (active) | 25.3% | 11.4% | 5.67% (active) | 29.1% | 12.3%
27 | Cc1ccc2c(n1)C(=O)C(Cl)=C(Nc1cc(C(F)(F)F)cc(C(F)(F)F)c1)C2=O | -9.18% (active) | 115% | 93.8% | 2.41% (active) | -24.9% (active) | 42% | 96.5% | 97%
28 | O=C(CSc1nc2ccccc2c(=O)n1-c1ccc(Cl)c(Cl)c1)Nc1ccc(S(=O)(=O)Nc2ccc(Cl)nn2)cc1 | 85.9% | 94.4% | 97.8% | 89.7% | 95.6% | 92% | 95.1% | 102%
